# Experimental data as given in PubChem BioAssay (EPA / NIEHS).
# The source made the active and inactive calls. The calls were made as follows: active = hit-call score of the fitted dose curve at least 0.9, where 1 is the maximum; inactive = score below 0.9.
# Test: ATG_EGR_CIS: Attagene CIS-FACTORIAL HepG2 Assay for human Early Growth Response 1 (EGR1) (AID 2282938)
# Settings: HepG2 Attagene CIS-FACTORIAL EGR reporter mRNA; actives raise or lower the signal
# Outline: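 Endogenous TF activity in HepG2 liver cells was gauged through cis-promoter reporter constructs transiently transfected. After 24 h dosing, reporter mRNA was quantified by RT-PCR and capillary electrophoresis, and curves fitted in both directions versus DMSO.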
SMILES,outcome,AC50
O=[N+]([O-])c1ccc(O)cc1,inactive,
COC(=O)CCCCC(=O)OC,inactive,
CC(C)CCCCCCOC(=O)CCCCC(=O)OCCCCCCC(C)C,inactive,
CC(C)(C)c1cc(C(C)(C)C)c(O)c(C(C)(C)C)c1,inactive,
CCCCCCCCCCCCN1CCCC1=O,inactive,
Oc1cc2ccccc2c2ccccc12,inactive,
C[C@@H]1C[C@H]2[C@@H]3CCC4=CC(=O)C=C[C@]4(C)[C@@]3(F)[C@@H](O)C[C@]2(C)[C@@]1(O)C(=O)COP(=O)(O)O,inactive,
COc1cc(CCC(=O)CC(=O)CCc2ccc(O)c(OC)c2)ccc1O,inactive,
O=c1c(-c2ccc(O)cc2)coc2cc(O)ccc12,inactive,
CN(C)C=O,inactive,
Cc1oc(-c2ccccc2)nc1CCOc1ccc(C[C@H](Nc2ccccc2C(=O)c2ccccc2)C(=O)O)cc1,,17.1 µM (active)
OC1CCC(C2CCCCC2)CC1 (stereo not given),inactive,
CCCCCCCCOC(=O)CCCCCCCCC(=O)OCCCCCCCC,inactive,
CC(O)C(=O)O (stereo not given),inactive,
CCc1nn(C2CCCCC2)c2cc(C3(C#N)CCC(C(=O)O)CC3)ccc12 (stereo not given),inactive,
